{"source": "PubChem BioAssay AID1540", "about": "(National Center for Advancing Translational Sciences (NCATS), 2009)", "note": "Several values for one entry are separate records, joined by “and”; a condition that tells them apart may be missing. Equal values may be shown once. Results filed as inconclusive are left out. Values without a mark were called inactive. Activity calls are given as the source filed them. Calls come from the whole dose curve; as a rule, active = well fitted activation curve with a large enough effect; inconclusive = small, poorly fitted or top-dose-only effect, or effect the other way; inactive = flat fitted curve, though single readings scatter."}
{"target": "Pyruvate kinase PKM (Homo sapiens) (UniProt P14618)", "sequence (P14618 whole entry, looked up, canonical isoform)": "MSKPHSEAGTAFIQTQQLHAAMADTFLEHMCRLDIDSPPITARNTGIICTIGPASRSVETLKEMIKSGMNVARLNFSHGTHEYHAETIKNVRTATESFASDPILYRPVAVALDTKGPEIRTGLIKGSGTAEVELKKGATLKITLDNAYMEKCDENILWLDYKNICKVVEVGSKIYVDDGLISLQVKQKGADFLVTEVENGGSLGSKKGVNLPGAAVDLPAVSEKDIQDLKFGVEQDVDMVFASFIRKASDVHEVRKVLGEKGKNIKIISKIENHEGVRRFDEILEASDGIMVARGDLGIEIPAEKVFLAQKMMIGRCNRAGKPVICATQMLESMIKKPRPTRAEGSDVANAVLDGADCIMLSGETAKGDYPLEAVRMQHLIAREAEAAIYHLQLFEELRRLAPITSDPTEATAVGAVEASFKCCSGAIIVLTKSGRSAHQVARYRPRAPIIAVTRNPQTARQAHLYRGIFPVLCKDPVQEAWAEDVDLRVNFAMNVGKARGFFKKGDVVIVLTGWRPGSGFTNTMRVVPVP", "test": "Secondary assay for Activators of Human Pyruvate Kinase M2 isoform", "conditions": "purified hPK-M2, LDH-coupled NADH fluorescence kinetic; series mostly up to 57.5 µM; activation: at the top concentration", "text": "Confirmatory assay NIH Chemical Genomics Center [NCGC] Matthew G. Vander Heiden, M.D., Ph.D. [Harvard Medical School, 77 Avenue Louis Pasteur, Boston, MA 02115] NCGC Assay Overview: Human pyruvate kinase muscle 2 (hPK-M2)enzyme was supplied as a highly purified (>95% pure) preparation from Harvard Medical School and a secondary assay was used to evaluate compounds. This assay couples the formation of pyruvate from hPK-M2 using lactate dehydrogenase (LDH) and NADH. The depletion of NADH is followed in a fluorescent-based kinetic assay that follows the formation of pyruvate to lactate, as catalyzed LDH (described by Hannaert et al., 2002)1 Pyruvate kinase substrates, PEP and ADP, were present in the assay at 0.1 mM and 4 mM respectively. In this kinetic assay initial rates were determined by following the fluorescence of NADH depletion.\nNCGC Assay Protocol Summary: Three uL of substrate mix (final concentration, 50 mM Tris-Cl pH 8.0, 200 mM KCl, 15 mM MgCl2, 0.1 mM PEP, 4.0 mM ADP, and 0.2 mM NADH) was dispensed into black-solid 1536 well plates. 23 nL of compounds were delivered by a pin tool and 1 uL of enzyme mix (final concentrations, 10 nM hPK-M2 and 1 uM of LDH) was added. Plates were immediately placed in ViewLux (Perkin Elmer) and NADH fluorescence was determined at 30 second exposure intervals for between 3 and 6 minutes. Data were normalized to the uninhibited and EC100 activation using known activators such as fructose-bis-phosphate.", "units": {"activation": "%"}}
{"smiles": "CSc1cc2c(s1)c1cnn(Cc3cccc(O)c3)c(=O)c1n2C", "Potency": "0.0651 µM (active)"}
{"smiles": "Nc1ccc(S(=O)(=O)N2CCN(S(=O)(=O)c3ccc4c(c3)OCCO4)CC2)cc1", "Potency": "0.163 µM (active)"}
{"smiles": "Cc1cc2[nH]c3c(=O)n(Cc4ccccc4F)ncc3c2s1", "Potency": "0.708 µM (active)"}
{"smiles": "Cc1cc2c(s1)c1cnn(Cc3ccc(C(F)(F)F)cc3)c(=O)c1n2C", "Potency": "2.24 µM (active)"}
{"smiles": "O=S(=O)(c1ccc2c(c1)OCCO2)N1CCN(S(=O)(=O)c2ccc(F)cc2F)CC1", "Potency": "0.501 µM (active)"}
{"smiles": "CC(=O)Nc1ccc(S(=O)(=O)N2CCCN(S(=O)(=O)c3ccc4c(c3)OCCO4)CC2)cc1", "Potency": "2.59 µM (active)"}
{"smiles": "O=S(=O)(NCCNS(=O)(=O)c1c(F)cccc1F)c1ccc2c(c1)OCCO2", "activation": 25.3}
{"smiles": "COC(=O)c1cc(F)c(S(=O)(=O)N2CCN(S(=O)(=O)c3ccc4c(c3)OCCO4)CC2)cc1F", "Potency": "0.355 µM (active)"}
{"smiles": "Cc1cc2c(s1)c1cnn(Cc3ccc(F)c(F)c3F)c(=O)c1n2C", "Potency": "1.26 µM (active)"}
{"smiles": "O=S(=O)(c1ccccc1)N1CCN(S(=O)(=O)c2ccc3c(c2)OCCO3)CC1", "Potency": "0.447 µM (active)"}
{"smiles": "CS(=O)(=O)Nc1cccc(-c2cc(F)c(S(=O)(=O)N3CCN(S(=O)(=O)c4ccc5c(c4)OCCO5)CC3)cc2F)c1", "activation": -11.4}
{"smiles": "Cn1c2cc(B(O)O)sc2c2cnn(Cc3ccccc3F)c(=O)c21", "Potency": "15.8 µM (active)"}
{"smiles": "COc1cc(F)c(S(=O)(=O)N2CCCN(S(=O)(=O)c3ccc(NC(C)=O)cc3)CC2)c(F)c1", "Potency": "6.51 µM (active)"}
{"smiles": "O=S(=O)(c1ccc2c(c1)OCCO2)N1CCN(S(=O)(=O)c2ccccc2F)CC1", "Potency": "0.316 µM (active)"}
{"smiles": "Cn1c2cc(Br)sc2c2cnn(Cc3ccc(F)cc3F)c(=O)c21", "Potency": "0.708 µM (active)"}
{"smiles": "CC(=O)Nc1ccc(S(=O)(=O)N2CCN(S(=O)(=O)c3ccc4c(c3)OCCO4)CC2)cc1", "Potency": "0.919 µM (active)"}
{"smiles": "CCCc1cc(F)c(S(=O)(=O)N2CCN(S(=O)(=O)c3ccc4c(c3)OCCO4)CC2)cc1F", "Potency": "8.91 µM (active)"}
{"smiles": "COc1ccc(S(=O)(=O)N2CCN(S(=O)(=O)c3ccc4c(c3)OCCO4)CC2)cc1", "Potency": "0.562 µM (active)"}
{"smiles": "Cc1cc2c(s1)c1cnn(Cc3ccc(F)cc3)c(=O)c1n2C", "Potency": "0.251 µM (active)"}
{"smiles": "CCn1c2cc(C)sc2c2cnn(Cc3ccccc3F)c(=O)c21", "Potency": "5.01 µM (active)"}
{"smiles": "COC/C=C/c1cc(F)c(S(=O)(=O)N2CCN(S(=O)(=O)c3ccc4c(c3)OCCO4)CC2)cc1F", "Potency": "17.8 µM (active)"}
{"smiles": "Cn1c2cc(C=O)sc2c2cnn(Cc3ccccc3F)c(=O)c21", "Potency": "0.282 µM (active)"}
{"smiles": "COc1ccc(Cn2ncc3c4sc(C)cc4n(C)c3c2=O)cc1", "Potency": "0.199 µM (active)"}
{"smiles": "COc1cc(F)c(S(=O)(=O)N2CCN(S(=O)(=O)c3ccc(N)cc3)CC2)c(F)c1", "Potency": "0.183 µM (active)"}
{"smiles": "O=S(=O)(c1ccc2c(c1)OCCO2)N1CCN(S(=O)(=O)c2c(F)cccc2F)CC1", "Potency": "1 µM (active) and 562 nM (active)"}
{"smiles": "Cc1cc2c(s1)c1cnn(Cc3ccccc3Cl)c(=O)c1n2C", "Potency": "0.562 µM (active)"}
{"smiles": "COc1cc(F)c(S(=O)(=O)N2CCCN(S(=O)(=O)c3cccc(N)c3)CC2)c(F)c1", "Potency": "146 nM (active) and 1.16 µM (active)"}
{"smiles": "O=S(=O)(c1ccc(Cl)cc1)N1CCN(S(=O)(=O)c2ccc3c(c2)OCCO3)CC1", "Potency": "1.12 µM (active)"}
{"smiles": "C=CCc1cc(F)c(S(=O)(=O)N2CCN(S(=O)(=O)c3ccc4c(c3)OCCO4)CC2)cc1F", "Potency": "2 µM (active)"}
{"smiles": "CCOC(=O)CCc1cc(F)c(S(=O)(=O)N2CCN(S(=O)(=O)c3ccc4c(c3)OCCO4)CC2)cc1F", "Potency": "10 µM (active)"}
{"smiles": "Cc1cc2c(s1)c1cnn(Cc3ccc(C(C)C)cc3)c(=O)c1n2C", "Potency": "4.47 µM (active)"}
{"smiles": "CN(C)c1cccc(S(=O)(=O)N2CCN(S(=O)(=O)c3ccc4c(c3)OCCO4)CC2)c1", "activation": -8.86}
{"smiles": "COc1cc(F)c(S(=O)(=O)N2CCCN(S(=O)(=O)c3cccc(NC(C)=O)c3)CC2)c(F)c1", "Potency": "2.91 µM (active)"}
{"smiles": "O=S(=O)(c1ccc2c(c1)OCCO2)N1CCN(S(=O)(=O)c2cccc[n+]2[O-])CC1", "Potency": "4.47 µM (active)"}
{"smiles": "CC(=O)Nc1cccc(S(=O)(=O)N2CCN(S(=O)(=O)c3c(F)cccc3F)CC2)c1", "Potency": "14.6 µM (active)"}
{"smiles": "Cn1c2cc(S(C)=O)sc2c2cnn(Cc3ccccc3F)c(=O)c21", "note": "(stereo not given)", "Potency": "0.398 µM (active)"}
{"smiles": "COc1cc(F)c(S(=O)(=O)N2CCN(S(=O)(=O)c3ccc4c(c3)OCCO4)CC2)c(F)c1", "Potency": "0.562 µM (active)"}
{"smiles": "Cc1ccc(Cn2ncc3c4sc(C)cc4n(C)c3c2=O)cc1", "Potency": "1.26 µM (active)"}
{"smiles": "COc1cc(F)c(S(=O)(=O)N2CCN(S(=O)(=O)c3cccc(NC(C)=O)c3)CC2)c(F)c1", "Potency": "1.03 µM (active)"}
{"smiles": "O=C(O)c1cc(F)c(S(=O)(=O)N2CCN(S(=O)(=O)c3ccc4c(c3)OCCO4)CC2)cc1F", "Potency": "31.6 µM (active)"}
